ERK EGF block: blocks ERK signaling stimulated by EGF; AID 1454; Potency, µM (doses to about 11.5 µM), hits mostly inhibitors; HEK293-V1b, EGF-stimulated phospho-ERK AlphaScreen; hit rate 0.41% among 130,000; active means well fitted inhibition curve with a large enough effect; further: nearly all actives have a fitted effect of over 55% in size
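Homogeneous cell-based phospho-ERK assay: HEK293/V1b cells in 1% FBS, compound 30 min then EGF 5 min, AlphaScreen luminescence. Activity normalized between DMSO and 25 nM EGF controls; AC50 from Hill modelling.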
Large screens that a line does not name were inactive; ! = not confirmed by another sample. The entries come from a sample that favours hits as a whole.

COc1cccc(/C=N/Nc2ncnc3c2ncn3Cc2ccccc2)c1O	ERK EGF block 12.6µM
Cc1cc(C)nc(Sc2ncnc3sc4c(c23)CCC4)n1	none
Cc1nc2ccccc2nc1OCC(=O)Nc1ccc(F)cc1	none
CCNC1=C(Cl)C(=O)c2ccccc2C1=O	none
CCc1c(C)sc(NC(=S)N2CCN(S(C)(=O)=O)CC2)c1C(=O)OC	ERK EGF block 28µM
COc1cc2ncnc(NCc3ccco3)c2cc1OC	ERK EGF block 22µM
O=[N+]([O-])c1cc(S(=O)(=O)Nc2ccccc2)ccc1N1CCN(c2ccccc2)CC1	none
COc1ccc(C)cc1-n1c(=O)c2ccccc2c2ccccc2c1=O	none
Cc1sc(N/N=C/c2ccco2)nc1-c1ccccc1	none
O=C(COC(=O)/C=C/c1ccc(S(=O)(=O)N2CCOCC2)cc1)NCc1ccc(Cl)cc1	none
O=C1/C(=C/c2ccncc2)CCC/C1=C\c1ccncc1	ERK EGF block 22µM
Cc1ccc(-c2cc(Cc3ccc(N(C)C)cc3)c(=O)[nH]n2)cc1	none
COc1ccccc1N1C(=O)C2CCC(c3ccccc3)CC2C1=O (stereo not given)	none
Cc1cc(NS(=O)(=O)c2ccc(Nc3nc(-c4ccc(O)cc4)cs3)cc2)no1	none
O=C(NCc1csc(-c2cccs2)n1)c1ccccc1	none
O=[N+]([O-])c1ccc(-c2cn3nc(-c4ccccc4)c(-c4ccccc4)nc3n2)cc1	none
CCN(CC)c1ccc(/C=C(/C#N)C(=O)NC(C)C)o1	none
O=C(C1CC1)N1CCCC(c2ccc(Cl)cc2)=N1	none
CC(OC(=O)C1CCCCC1)c1nc2ccccc2[nH]1 (stereo not given)	none
CN(C(=O)COc1ccccc1C(=O)NCCOc1ccccc1)c1ccccc1	ERK EGF block 31.6µM
O=C(O)CCC(=O)c1ccc2c(c1)CCCC2	none
COC(=O)C(NC(=O)CNS(=O)(=O)c1ccc(Br)cc1)c1ccccc1 (stereo not given)	none
CN(C)S(=O)(=O)c1ccc(-c2csc(N/N=C/c3ccc(O)cc3)n2)cc1	ERK EGF block 11µM
C[C@H]1CC[C@@H]2[C@@H](C)[C@H]3[C@H](C[C@H]4[C@@H]5CC=C6C[C@@H](O[C@]7(O[C@H]8O[C@@H](C)[C@@H](O)[C@@H](O)[C@@H]8O)C[C@@H](O[C@@H]8O[C@H](CO)[C@@H](O)[C@H](O)[C@@H]8O)[C@@H](O)[C@H](CO)O7)CC[C@]6(C)[C@H]5CC[C@@]34C)N2C1	none
CCc1cccc(C)c1NC(=O)N(C)C1CCCCC1	none
COc1ccccc1-c1cc(=O)c2c(O)ccc([N+](=O)[O-])c2o1	none
Cc1ccc(CN2CCN(C(=O)c3ccco3)CC2)cc1	none
COc1ccc(NC(=O)c2ccccc2[N+](=O)[O-])cc1	none
COc1ccc(N2CCN(C(=O)c3ccc(NS(=O)(=O)c4ccccc4)cc3)CC2)cc1	none
O=C1Nc2ccc(Br)cc2/C1=C/C(=O)c1ccc2c(c1)OCO2	ERK EGF block 31.6µM
CN(C)C(CNC(=O)/C=C/c1cccc(Cl)c1)c1ccccc1 (stereo not given)	none
CC(C)C[C@H](NC(=O)c1[nH]cnc1C(=O)Nc1ccc(CNC(=O)OC(C)(C)C)cc1)C(=O)OCc1ccccc1	none
CC(C)c1ccc(C2NC(=O)CCC2[N+](=O)[O-])cc1 (stereo not given)	none
CSc1nc2c(C)c(C)c(C)c(C)c2[nH]1	none
CCOC(=O)c1ccc(NC(=O)N2CCOCC2)cc1	none
CC(C)(C)c1ccc(OCCOc2ccc(C(C)(C)C)cc2NC=O)c(NC=O)c1	ERK EGF block 31.6µM
CCC(C)n1c(SCC(=O)NCCc2ccc(S(N)(=O)=O)cc2)nc2ccsc2c1=O (stereo not given)	none
CC(C)c1ccccc1-n1c(SCC(=O)N2CCc3ccccc3C2)nc2ccccc2c1=O	none
Cc1cccc(Nc2n[nH]c(C)c2[N+](=O)[O-])c1	none
COc1ccc(C)cc1N1C(=N)/C(=C2/Nc3ccccc3S2)C(c2ccccc2)C1=O (stereo not given)	ERK EGF block 20µM
Cn1cccc1/C=C1\SC(=Nc2ccc(O)cc2)NC1=O	none
COc1cccc(-c2ccc3ncnc(NCc4cccs4)c3c2)c1	ERK EGF block 28.2µM
COc1nsnc1NS(=O)(=O)c1ccc(NC(=S)NC(=O)c2cccnc2)cc1	none
CCOc1ccc(-c2csc(/C(C#N)=C\c3ccc(O)c([N+](=O)[O-])c3)n2)cc1	ERK EGF block 13µM
CCCN1C(=O)/C(=C/c2ccc(N3CCOCC3)cc2)NC1=S	none
COc1ccc(C(=O)N2CCC3(CCCN(c4ccc(-c5ccccc5)cc4)C3)CC2)cc1	none
Cc1sc2ncnc(N[C@@H](Cc3c[nH]c4ccccc34)C(=O)O)c2c1C	none
CCOC(=O)c1sc2nc(Cc3ccc(Cl)cc3)[nH]c(=S)c2c1C	none
C(=N\Nc1nc2ccccc2[nH]1)/c1cccc2nccnc12	none
O=C(N[C@@H](Cc1ccccc1)C(=O)OCc1ccccc1)c1nc[nH]c1C(=O)NC(c1ccccc1)c1ccccc1	ERK EGF block 39.8µM
CCc1c(C)nc2ncnn2c1Nc1ccc(C)c(C)c1	ERK EGF block 22.4µM
CC(=O)/C=C/c1ccccc1O	none
Cc1nc(Nc2cccc(O)c2)c2c3c(sc2n1)CCC3	none
O=C(CSc1nc2ccccc2c(=O)n1-c1ccccc1)N1CCC1	none
CCO[C@H]1OC(C(=O)N2CCN(C)CC2)=C[C@@H](c2coc3ccccc3c2=O)[C@@H]1CCCO	none
O=C1C=C(Nc2ccc(Cl)cc2)CC(c2ccc(Cl)cc2)C1 (stereo not given)	ERK EGF block 14µM
O=C(NC1CC1)C1CCN(S(=O)(=O)c2cc(Cl)ccc2Cl)CC1	none
CCOc1ccc(NC(C)=O)cc1	none
CCCCNC(=O)[C@@H]1Cc2ccccc2N1C(=O)[C@H](N)CC	none
O=[N+]([O-])c1ccc(N2CCN(c3ccccc3O)CC2)c(Cl)c1	none
N#CCCn1cc(C(=O)Nc2ccccc2Br)c(-c2cccs2)n1	none
Cc1cc(-c2ccccc2)nc2cc(C(=O)NCCCn3ccnc3)nn12	none
CCOc1cc(/C=C/c2cc(C(=O)O)c3ccccc3n2)ccc1OC	none
COc1nc(/C=C/N(C)C)c([N+](=O)[O-])c(OC)n1	none
COc1cc(O)c2c(=O)c3c(OC)c(O)ccc3oc2c1	none
CN(C)CCCN(C(=O)c1sc2ccccc2c1Cl)c1nc2ccc(F)cc2s1	none
COC(=O)c1sccc1NC(=S)OC	none
Cc1cc(C)c(Nc2cc(S(=O)(=O)O)c(N)c3c2C(=O)c2ccccc2C3=O)c(C)c1	ERK EGF block 22µM
CN(C)S(=O)(=O)c1ccc(C(=O)Oc2coc(CSc3ncccn3)cc2=O)cc1	none
O=C(Nc1cccc(S(=O)(=O)NC2=NCCC2)c1)C1CCC1	none
COc1ccc(C(=O)N2CCC3(CCCN(C(=O)NC(C)C)C3)CC2)cc1	none
CC(=O)N1CCN(S(=O)(=O)c2cccc(C(=O)OCC(=O)N3CC(=O)Nc4ccccc43)c2)CC1	none
Cn1c(=O)[nH]c(=O)c2c1ncn2CCN1CCOCC1	none
CC(C)Oc1ccc(-c2nc(NCC3CCCO3)c3ccccc3n2)cc1 (stereo not given)	ERK EGF block 32µM
CCOC(=O)c1cc(N)cc([N+](=O)[O-])c1	none
O=C(Nc1cccc(Br)c1)c1ccc(OC2CSC2)cc1	ERK EGF block 25µM
Cc1cc(N=Nc2ccc(Cl)cc2)cc(CN2CCCC2)c1O	ERK EGF block 32µM
COc1ccc(C2=C(Nc3ccccc3)c3ccccc3C2=O)cc1	none
CN=C(c1ccc(C)cc1)n1c(=S)nc(-c2ccc(C)cc2)n(C)c1=S	none

Assay outcomes from PubChem.
